In PubChem BioAssay (NCI):
The panel holds about 83,000 compounds, 20% with a hit somewhere; the sample as a whole holds those more often.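 Percent growth is the endpoint: 0 to 100 indicates growth inhibition (40 means 60% inhibition), 0 means no net growth, and negative values indicate cell death.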 Unmarked numbers belong to inactive results. Activity calls are given as the source filed them. The calls were made as follows: active = growth percent below 10; inactive = the rest.

The compounds below were run on MDA-MB-468 breast (assay: NCI-60 one-dose screen, 48 h (100 = growth as untreated, 0 = no growth, -100 = all killed)). Details: 10 µM unless noted.
With `COc1cc(C(=O)n2nc(N)c3c(C)cc(C)nc32)cc(OC)c1OC` the growth was 20.3%. For `COc1cc2c(c(OC)c1OC)CCC(c1cccc(C(=O)Nc3cccc(Cl)c3)c1)O2` (centres undefined), the growth was 77.4%. For `Cc1ccc2oc(=O)cc(C3c4ccc([nH]4)C(c4cc(=O)oc5ccc(C)cc45)c4ccc([nH]4)C(c4cc(=O)oc5ccc(C)cc45)c4ccc([nH]4)C(c4cc(=O)oc5ccc(C)cc45)c4ccc3[nH]4)c2c1` (centres undefined), the growth was -28.6% (active). With `OCCNc1nc(NCCO)nc(Nc2ccc(C3=NN(c4cc(Cl)cc(Cl)c4)C(c4ccccc4)C3)cc2)n1` (centres undefined) the growth was 73.5%. `O=C1CC(c2nc3ccccc3s2)CN1C1CCCCC1` (centres undefined) showed a growth of 104%. `Cc1ccc(OCCOCCOCCOc2ccc(C)n(O)c2=S)c(=S)n1O` gave a growth of 12.1%. `CCOC(=O)c1ccc2c(c1)[n+](=O)c(C(=O)c1ccc3ccccc3c1)c(C(F)(F)F)n2[O-]` was tested, and the growth was -92.6% (active). For `C=C(C)[C@@H]1CC[C@]2(C(=O)OCCOCCOCC[P+](c3ccccc3)(c3ccccc3)c3ccccc3)CC[C@]3(C)[C@H](CC[C@@H]4[C@@]5(C)CC[C@H](OC(C)=O)C(C)(C)[C@@H]5CC[C@]43C)[C@@H]12`, the growth was -76.5% (active). With `CN(C)CCC(=O)c1ccc([N+](=O)[O-])cc1` the growth was 86.5%. With `OC(c1cc(-c2ccc(Cl)cc2)nc2c(Cl)cccc12)C1CCCCN1` (centres undefined) the growth was -86.7% (active). `Cn1cc(-c2nc3c(F)cc4[nH]ncc4c3c3c2CCCC3)c(C(F)(F)F)n1` gave a growth of 33%. In the case of `O=C(Nc1nc(-c2ccccc2Cl)cs1)c1cc(-c2ccc(Br)cc2)nc2ccccc12`, the growth is reported as 5% (active). For `CCCCC(=O)Nc1ncc(Cc2ccc(Cl)cc2)s1`, the growth was 26.2%. In the case of `O=C(CSc1nnc(-c2ccc(NC(=O)c3cccnc3)cc2)o1)N[C@@H](Cc1ccc(O)cc1)C(=O)O`, the growth is reported as 110%. In the case of `COC(=O)/C(CCC=C(C)C)=C1\[C@@H](OC(C)=O)C[C@@]2(C)[C@H]1C[C@@H](O)[C@H]1[C@@]3(C)CC[C@H](NC(=O)c4cnccn4)[C@@H](C)[C@@H]3CC[C@@]12C`, the growth is reported as 106%. `c1cnc2[nH]cc(-c3nc(-c4ccsc4)cs3)c2c1` gave a growth of 74.6%. With `Cc1ccc(C)c(NC2=C(Cl)C(=O)c3nc(C)ccc3C2=O)c1` the growth was -73.5% (active). With `OCCCC1CCN(C(Cc2ccccc2)c2ccccc2)CC1` (centres undefined) the growth was 95.2%. With `COc1cc(/C=C2\CN(S(=O)(=O)c3ccccc3)C/C(=C\c3cc(CN4CCCC4)c(O)c(OC)c3)C2=O)cc(CN2CCCC2)c1O` the growth was -32.1% (active). In the case of `CCCC(=O)NC(c1cccnc1)c1ccc2c(C)ccnc2c1O` (centres undefined), the growth is reported as -2% (active). Compound `COc1c(O)c2c3c(c1OC)-c1ccccc1CC3N(S(=O)(=O)c1ccc(C)cc1)CC2` (centres undefined) has a growth of 37.1%. For `COc1ccc(-c2nsc3c2NC(=O)CC3c2cccc(Cl)c2)cc1` (centres undefined), the growth was -6.39% (active). For `COc1cc(NS(C)(=O)=O)ccc1Nc1c2ccccc2nc2c(C)cccc12`, the growth was -14.3% (active). With `O=C1/C(=C/c2ccc(F)cc2)C=C(c2ccccc2)N1CCc1ccccc1` the growth was 72.9%. `COc1cc(/C=C/C(=O)c2ccc(NC(=O)CSc3nnc(-c4ccc(Cl)cc4)n3-c3ccccc3)cc2)cc(OC)c1OC` showed a growth of 72.9%. Work on `O=C(Nc1ccc(OCc2nnc(-c3ccccc3)o2)c(F)c1)Nc1ccc(Cl)c(Cl)c1` yielded a growth of 26.3%. In the case of `Nc1c(C(=O)Nc2ccncc2)sc2nc3c(cc12)CCCCCCCC3`, the growth is reported as -75.7% (active). `Cc1ccccc1C(=O)c1ccccc1C(=O)O` gave a growth of 108%. `O=C(CNCCO)Nc1ccc2ncnc(Nc3ccc(OCc4cccc(F)c4)c(Cl)c3)c2c1` was tested, and the growth was -17.8% (active). `CCOC(=O)C(C#N)C1CCCCC1` (centres undefined) gave a growth of 124%. In the case of `O=C(CCN1CCCC1)Nc1ccc2c(NCCCCc3ccccc3)c3ccccc3nc2c1`, the growth is reported as -74.7% (active). Compound `CC(C)/C=N/NC(N)=S` has a growth of 19.3%. Work on `[Cu+].[NH-][C@H]1C[N-]C(=O)[C@H]([C@H]2CCN=C(N)N2)[N-]C(=O)/C(=C\NC(N)=O)[N-]C(=O)[C@H](CNC(=O)C[C@@H](N)CCCN)[N-]C(=O)[C@H](CO)[N-]C1=O` yielded a growth of 96.2%. In the case of `O=C(CNCCN1CCOCC1)N1c2cccc3cccc(c23)N(C(=O)CNCCN2CCOCC2)C1c1cn(-c2ccccc2)nc1-c1cccc([N+](=O)[O-])c1`, the growth is reported as 35.8%.
